Test results published in ChEMBL document CHEMBL3988442, “University of Dundee, Small-Polar-MMV Screening Library” (2021).

Key:
[1] = target: T1, Aspartate--tRNA(Asp/Asn) ligase (Mycobacterium tuberculosis (strain ATCC 25618 / H37Rv)) (UniProt P9WFW3); test: Assay for Asp RNA synthetase-1 from Mycobacterium tuberculosis; type: functional; parameters: scale not given: direction of the effect not stated beside the values; conditions: 30 µM; further: in the data most compounds retested in dose-response had high values
T1 sequence (whole entry): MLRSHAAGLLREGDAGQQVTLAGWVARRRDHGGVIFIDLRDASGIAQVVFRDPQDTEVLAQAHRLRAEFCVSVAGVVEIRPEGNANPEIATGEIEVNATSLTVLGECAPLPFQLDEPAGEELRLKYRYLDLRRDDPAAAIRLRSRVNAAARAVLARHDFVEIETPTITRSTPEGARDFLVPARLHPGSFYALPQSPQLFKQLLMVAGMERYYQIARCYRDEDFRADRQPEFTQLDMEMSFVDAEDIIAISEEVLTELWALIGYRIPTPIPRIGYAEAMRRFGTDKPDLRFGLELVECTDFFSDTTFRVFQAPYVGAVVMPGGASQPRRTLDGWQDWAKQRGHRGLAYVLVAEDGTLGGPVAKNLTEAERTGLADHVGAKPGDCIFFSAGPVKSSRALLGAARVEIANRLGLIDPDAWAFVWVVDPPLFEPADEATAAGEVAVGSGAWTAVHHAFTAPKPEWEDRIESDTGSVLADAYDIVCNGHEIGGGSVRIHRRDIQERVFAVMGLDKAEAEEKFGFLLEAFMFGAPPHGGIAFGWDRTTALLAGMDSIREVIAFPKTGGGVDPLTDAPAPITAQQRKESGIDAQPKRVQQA

[2] = target: Shiga toxin 2 (Escherichia coli O157:H7) (UniProt P09385+P09386); test: E. coli 0.157:H7 Shiga Toxin SOP - stx2 screening assay; type: functional; parameters: scale not given: direction of the effect not stated beside the values; conditions: 30 µM

| SMILES | Percent Effect [1] [%] | Percent Effect [2] [%] |
| --- | --- | --- |
| Cn1cc(CCNC(=O)NC2CCS(=O)(=O)C2)cn1 (configuration not stated) | 2.01 | -8.38 |
| Cc1c(I)cccc1C(=O)NCC1(CO)CC1 | 0.747 | 0.906 |
| COc1nn(C)c2c1CCCN(C(=O)c1cc[nH]n1)C2 | 0.229 | -2.49 |
| Cc1cccc(NC2CCN(C(=O)Nc3cccc4[nH]ccc34)CC2)n1 | -0.4 | -50 |
| CCC1CN(C(=O)NCCOc2ccc3c(c2)OCO3)CCO1 (configuration not stated) | -0.509 | -17.6 |
| CN(C)S(=O)(=O)c1ccc(OCCNCCn2cccn2)cc1 | -6.56 | -13.8 |
| CN1CCCCC1c1ncc2c(n1)CCN(Cc1ccccc1Cl)C2 (configuration not stated) | 3.02 | -22.5 |
| CN(C)c1nc2c(c(N3CCC(O)CC3)n1)CN(CC1CCNC1)CC2 (configuration not stated) | 3.47 | -11.1 |
| CC(C)Cc1nc(OCC(N)=O)c(C#N)c2c1CCC2 | 2.64 | -13.7 |
| Cc1cc(C)n(CC2CCCN2Cc2c(C)noc2C)n1 (configuration not stated) | -2.12 | -12.7 |
| CSCC(=O)N1CCCC(n2ccnc2C(C)C)C1 (configuration not stated) | -2.84 | 28.1 |
| O=C(CCN1C(=O)CCC1=O)Nc1cnn(-c2ccccc2Cl)c1 | 2.85 | 1.3 |
| Cc1c(CN2CCCC(c3[nH]ncc3S(C)(=O)=O)C2)cnn1C (configuration not stated) | -0.927 | -23.4 |
| COc1ccc(CN2CCC3(CC2)NC(=O)CC3c2ccncc2)cc1 (configuration not stated) | 5.29 | 9.6 |
| Cc1nn(C)c2c(N3CCN(C(=O)c4ccccc4)CC3)ncnc12 | 0.348 | -28.7 |
| O=S(=O)(NCC1(O)CCOc2ccccc21)c1ccc(Br)s1 (configuration not stated) | 3.31 | 17.9 |
| CC(C)c1nnc(NC(=O)NCc2ccc(CO)c(F)c2)s1 | 1.21 | 0.535 |
| Cc1ccc(C(C)N(C)Cc2nc3c(cnn3C)c(=O)[nH]2)cc1 (configuration not stated) | 1.46 | 12.8 |
| O=C(c1ccccc1N1CCOCC1)N1CCCC(n2cccn2)C1 (configuration not stated) | 0.062 | 19.5 |
| Cc1nc(C2CCN(C(=O)CO)CC2)cc(N2CCOCC2)n1 | -1.91 | 17.7 |
| CC(C)Oc1ccc(CNC(=O)CC(F)(F)F)cc1F | -4.64 | 33.4 |
| Cc1nn(C)c(N(C)C)c1CNC(C)c1cccc(OC(C)C)c1 (configuration not stated) | -3.06 | -5.32 |
| CC(NC(=O)NCCOc1ccc(F)c(F)c1)c1nncn1C (configuration not stated) | -4.5 | 27.5 |
| Cc1cc(C(=O)N2C[C@@H]3COC[C@]3(COCc3cccnc3)C2)no1 | 0.918 | -6.54 |
| O=C(c1ccc[nH]1)N1C[C@H]2CN(Cc3cccc(F)c3)C(=O)[C@H]2C1 | 0.565 | -9.53 |
| Cc1cc(-c2nn(C)c(Cl)c2CN2CCOCC2CC(=O)O)no1 (configuration not stated) | -2.48 | 19.9 |

| SMILES | Percent Effect [1] [%] | Percent Effect [2] [%] |
| --- | --- | --- |
| CC(C)N1CC(C(=O)NCCc2csc(-c3ccncc3)n2)CC1=O (configuration not stated) | 2.56 | -26.5 |
| Cc1csc(N2CCN(CCc3ccccn3)CC2C)n1 (configuration not stated) | -6.27 | -7.75 |
| CCc1ncc(CN(C)C(=O)Nc2cccnc2N2CCCC2)s1 | 2.75 | -14.5 |
| Cc1nc2ccccn2c1CN(Cc1cccnc1)CC1CCCO1 (configuration not stated) | 8.51 | -8.1 |
| Cc1noc(C)c1CN1CCN(Cc2nccn2C)C(C)C1 (configuration not stated) | -3.74 | 1.27 |
| COc1c(C2CCCN2C(=O)c2cccc(C(N)=O)c2)c(C)nn1C (configuration not stated) | 0.375 | 18 |
| CN(C(=O)c1cc(Cl)c[nH]1)C1CCN(c2ccccn2)CC1 | -6.49 | 1.72 |
| O=c1[nH]c2nc(N3CCSCC3)ncc2c(=O)n1-c1cccc(F)c1 | 13.7 | -14.3 |
| Cc1ccc(NC2CCN(C(=O)CN(C)C3CC3)CC2)nn1 | -0.538 | -2.23 |
| CSc1nccn1-c1cccc(C(=O)NCC2CC2)c1 | 4.07 | 32 |
| CCN1CCN(C(=O)c2ccn(C)c(=O)c2)CC1 | 2.87 | -14.7 |
| CC(=O)N(Cc1ncc(C)o1)C1CCN(CCCc2cnn(C)c2)C1 (configuration not stated) | 6.13 | -33.8 |
| O=C(c1cncc(Br)c1)N1CCC(O)(Cn2ccc3ccncc32)CC1 | 3.38 | -12.7 |
| CN(CCCOc1ccccc1)C(=O)CN1CCc2cncnc2C1 | 5.73 | 9.42 |
| CC(=O)Nc1nc(CN2CCn3c(nnc3C3CC3)C2)cs1 | -7.9 | -26.2 |
| CC(=O)Nc1ccc(CNC2CC(=O)N(Cc3cccc(F)c3)C2)cc1 (configuration not stated) | -2.06 | -10.3 |
| CCn1cc(N)c(C(=O)NCc2cnn(C)c2)n1 | -1.99 | -25.8 |
| CCOC(=O)N1CCN(Cc2ccc(OCc3nccn3C)cc2)CC1 | -4.7 | -21.9 |
| NC(=O)NCCC(=O)NCc1cccnc1N1CCc2ccccc2C1 | -1.71 | 6.61 |
| COCC1CN(Cc2ccc(C)o2)Cc2nnn(CC3CC3)c21 (configuration not stated) | -0.416 | -35.9 |
| COCCN(Cc1ccc(F)cc1Cl)C(=O)c1cccc[n+]1[O-] | -4.34 | 0.846 |
| Cc1nn(C)c(C)c1C1COCCN1C(=O)c1ccccc1 (configuration not stated) | -8.71 | -37.5 |
| Cn1cnnc1S(=O)(=O)C1CCN(S(=O)(=O)C2CC2)CC1 | -0.604 | -7.38 |
| Cc1nc(N2CCN(C(=O)c3ccccc3)CC2)c2c(n1)c(C)nn2C | -3.51 | -31 |
| CCN1CCC(c2nc3ccc(NC(C)C)cn3n2)CC1 | 2.52 | 4.27 |
